# Several values for one entry are separate records, joined by “and”; a condition that tells them apart may be missing. Equal entries are not always repeated. Records with an inconclusive call do not appear. Where a call stands in place of a potency, no number is given. Activity calls are given as the source filed them. Unless noted, the call rests on the fitted dose curve; in most records, active means well fitted curve in the direction sought with a large enough effect in the repeat runs; inconclusive means weak or mixed curves; inactive means no such curve, though single readings can be large; an effect the other way counts as inactive or inconclusive.
# How the values were obtained:
# [1] = qHTS assay to identify small molecule agonists of the NFkB signaling pathway - cell viability counter screen (AID 1159515; calls by dose curve; further: nearly all actives have a fitted effect of over 55% in size; further: potency means the concentration at half of the fitted maximal effect)
# Outline: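 Counter screen run alongside the NFkB-bla agonist assay: ME-180 reporter cells exposed to compounds for 5 hr, then lysed with CellTiter-Glo in the same wells. Luminescence, read after 30 min, reflects viable cells.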
# [2] = qHTS assay to identify small molecule agonists of the endoplasmic reticulum stress response signaling pathway - cell viability counter screen (AID 1159517; calls by dose curve;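 further: HeLa cells carrying an ER stress response element beta-lactamase reporter; series mostly up to about 61 µM; nearly all actives have a fitted effect of over 50% in size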)
# Outline: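 In parallel with the ESRE reporter read, cytotoxicity was scored by CellTiter-Glo luminescence (30 min, room temperature) on HeLa ESRE-bla cells dosed for 5 hr.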
# [3] = target: Nuclear receptor ROR-gamma (Homo sapiens) (UniProt P51449); assay: qHTS assay to identify small molecule antagonists of the retinoid-related orphan receptor gamma (ROR-gamma) signaling pathway (AID 1159521; further: nearly all actives have a fitted effect of over 50% in size; further: potency means the concentration at half of the fitted maximal effect)
# Outline: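 Screening format: cell-based luciferase reporter in CHO cells with doxycycline-inducible RORγ. Compound pre-exposure lasts 2 h, doxycycline is 1 uM final, induction runs 16 h at 37 C, and ONE-Glo luminescence is read.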
# [4] = qHTS assay to identify small molecule agonists of the AP-1 signaling pathway - cell viability counter screen (AID 1159525; calls by dose curve; further: nearly all actives have a fitted effect of over 55% in size; further: potency means the concentration at half of the fitted maximal effect)
# Outline: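 Same-well cytotoxicity counter screen of the Tox21 10K library in ME-180 cells. The readout is ATP-dependent luminescence after 5 h compound treatment. Data are normalised to DMSO and tetra n-octyl ammonium bromide controls.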
# [5] = qHTS assay to identify small molecule agonists of the AP-1 signaling pathway (AID 1159526; calls by dose curve)
# [6] = qHTS assay to identify small molecule agonists of the RXR signaling pathway - cell viability counter screen (AID 1159529); further: nearly all actives have a fitted effect of over 50% in size; further: potency means the concentration at half of the fitted maximal effect
# Outline: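 Viability read-out for the RXR-alpha agonist qHTS: luminescent CellTiter-Glo signal after 30 min at RT. HEK 293T bla reporter cells, 2% charcoal-stripped FBS, 16 hr compound incubation; tetraoctyl ammonium bromide as cytotoxic control.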
# [7] = qHTS assay to identify small molecule antagonists of the retinoid acid receptor (RAR) signaling pathway - cell viability counter screen (AID 1159551); further: nearly all actives have a fitted effect of over 35% in size; further: potency means the concentration at half of the fitted maximal effect
# Outline: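 Measured by luminescent ATP detection, viability reflects C3RL4 cells treated 6 h at 37 C with test chemicals in the presence of 1 uM (final) retinol.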
# [8] = qHTS assay to identify small molecule antagonists of the retinoic acid receptor (RAR) signaling pathway (AID 1159552; further: nearly all actives have a fitted effect of over 50% in size; further: potency means the concentration at half of the fitted maximal effect)
# Outline: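 Using a RARE-driven luciferase construct in C3RL4 cells, retinol at 1 uM final provided the agonist stimulus while compounds were co-applied. After 6 hours at 37 C, luminescence was recorded to flag inhibitors of retinol signaling.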
# [9] = qHTS assay to identify small molecule antagonists of the estrogen related receptor (ERR) signaling pathway from Tox21 library - cell viability counter screen (AID 1224834); further: nearly all actives have a fitted effect of over 30% in size; further: potency means the concentration at half of the fitted maximal effect
# Outline: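 Seeded ERR cells were rested 6 h at 37 C/5% CO2 before compounds, positive and negative controls or DMSO were added. Incubation continued for 17.5 h, and viability was then quantified by CellTiter-Fluor fluorescence.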
# [10] = qHTS assay to identify small molecule antagonists of the vitamin D receptor (VDR) signaling pathway - cell viability counter screen (AID 743225); further: nearly all actives have a fitted effect of over 50% in size; further: potency means the concentration at half of the fitted maximal effect
# Outline: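 In this counter screen, VDR-bla HEK 293T cells receive test compound plus 3 nM final calcitriol for 16 h at 37C. Room-temperature steps of 2 h with the beta-lactamase substrate, then 30 min with CellTiter-Glo, precede the luminescence read.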
# [11] = qHTS assay to identify small molecule agonists of the retinoic acid receptor (RAR) signaling pathway (AID 1159553); further: potency means the concentration at half of the fitted maximal effect
# Outline: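 6 hr compound exposure (DMSO vehicle) of overnight-plated C3RL4 RARE-luc cells at 37 C; luminescence quantified after 30 min RT with luciferase reagent.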
# [12] = qHTS assay to identify small molecule antagonists of the estrogen related receptor (ERR) signaling pathway - cell viability counter screen (AID 1224818); further: series mostly up to about 46 µM
# Outline: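 Compounds dissolved in DMSO were applied to ERR cells seeded at 2,000 per well 6 h earlier. Cell viability followed 17.5 h later via 30-min CellTiter-Fluor fluorescence.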
# [13] = qHTS assay to identify small molecule antagonists of the estrogen related receptor (ERR) signaling pathway (AID 1224819; further: nearly all actives have a fitted effect of over 50% in size; further: potency means the concentration at half of the fitted maximal effect)
# Outline: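 Compounds dissolved in DMSO were pin-transferred onto ERR cells that had been plated 6 h earlier, and cells were then incubated 18 h at 37 C; signal was luciferase luminescence via One-Glo.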
# [14] = qHTS assay to identify small molecule agonists of the estrogen related receptor (ERR) signaling pathway (AID 1224820)
# Outline: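 After 6 h plating (2,000 cells/well) and 18 h compound treatment at 37 C, ERR cells were lysed with One-Glo and luminescence read after 30 min at room temperature.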
# [15] = test system: estrogen-related receptor alpha (ERRalpha) with PGC-1alpha coactivator, human; assay: qHTS assay to identify small molecule antagonists of the estrogen related receptor signaling pathway with the pleiotropic PPARgamma coactivator (PGC) (AID 1224821; calls by dose curve; further: nearly all actives have a fitted effect of over 50% in size; further: potency means the concentration at half of the fitted maximal effect)
# Outline: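 Luminescence from One-Glo luciferase reagent (30 min, room temperature) measured after 18 h compound treatment at 37 °C. Cells carry the PGC/ERR reporter and were seeded 6 h prior to dosing.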
# [16] = qHTS assay to identify small molecule agonists of the estrogen related receptor signaling pathway with the pleiotropic PPARgamma coactivator (PGC) (AID 1224823)
# Outline: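 Luminescence from One-Glo reagent (30 min, room temperature) was read after 18 h compound treatment at 37 C of PGC/ERR cells plated 6 h beforehand; compounds delivered in DMSO by pin tool.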
# [17] = qHTS assay to identify small molecule antagonists of the estrogen related receptor signaling pathway with the pleiotropic PPARgamma coactivator (PGC) cell viability counter screen (AID 1224822; further: potency means the concentration at half of the fitted maximal effect)
# Outline: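 Counter screen for cell viability: PGC/ERR cells, 6 h pre-incubation after plating, 17.5 h compound exposure at 37 C, fluorescence from CellTiter-Fluor after 30 min.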
# [18] = qHTS assay to identify small molecule antagonists of the retinoid-related orphan receptor gamma (ROR-gamma) signaling pathway - cell viability counter screen (AID 1159520); further: nearly all actives have a fitted effect of over 50% in size; further: potency means the concentration at half of the fitted maximal effect
# Outline: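 Tet-on ROR gamma CHO cells were given compounds for 2 hr, then doxycycline hyclate at 1 uM final, and incubated 16 hr at 37 C. Viability was measured as ATP content by CellTiter-Glo luminescence.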
# [19] = target: Retinoic acid receptor RXR-alpha (Homo sapiens) (UniProt P19793); assay: qHTS assay to identify small molecule agonists of the RXR signaling pathway (AID 1159527; calls by dose curve; further: nearly all actives have a fitted effect of over 35% in size; further: potency means the concentration at half of the fitted maximal effect)
# Chain of Retinoic acid receptor RXR-alpha (Homo sapiens) (P19793 whole entry, looked up): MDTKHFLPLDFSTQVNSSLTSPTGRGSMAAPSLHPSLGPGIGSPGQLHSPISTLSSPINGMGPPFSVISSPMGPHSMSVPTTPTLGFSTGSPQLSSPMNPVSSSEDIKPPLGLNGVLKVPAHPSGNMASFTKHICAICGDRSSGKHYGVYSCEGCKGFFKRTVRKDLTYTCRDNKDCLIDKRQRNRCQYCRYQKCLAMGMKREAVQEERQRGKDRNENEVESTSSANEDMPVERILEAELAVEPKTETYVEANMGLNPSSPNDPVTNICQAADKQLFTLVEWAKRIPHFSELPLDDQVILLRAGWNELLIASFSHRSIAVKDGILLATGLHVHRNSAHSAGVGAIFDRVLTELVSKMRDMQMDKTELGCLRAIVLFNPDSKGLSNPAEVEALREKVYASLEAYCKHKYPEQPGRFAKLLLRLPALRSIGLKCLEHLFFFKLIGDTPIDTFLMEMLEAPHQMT
# Outline: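 Fluorescence ratio readout (460 vs 530 nm) from GeneBLAzer RXR-alpha HEK 293T cells after 16 hr compound treatment; cells seeded 5 hr beforehand in low-serum, charcoal-stripped medium.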
smiles,measurement,setting,value
Oc1ccc2c(c1)-c1ccccc1C2,Potency,[1],inactive
same,Potency,[2],inactive
same,Potency,[3],inactive
same,Potency,[4],inactive
same,Potency,[5],inactive
same,Potency,[6],inactive
same,Potency,[7],inactive
same,Potency,[8],inactive
same,Potency,[9],inactive
C[C@@H]1C[C@H]2[C@@H]3CCC4=CC(=O)C=C[C@]4(C)[C@@]3(Cl)[C@@H](O)C[C@]2(C)[C@@]1(OC(=O)c1ccco1)C(=O)CCl,Potency,[1],inactive
same,Potency,[2],inactive
same,Potency,[3],11.9 µM (active)
same,Potency,[4],inactive
same,Potency,[5],inactive
same,Potency,[7],inactive
same,Potency,[9],23.7 µM (active)
CCCCCOc1ccccc1/C(=C\SC)n1ccnc1,Potency,[10],inactive
same,Potency,[1],inactive
same,Potency,[2],inactive
same,Potency,[3],13.3 µM (active)
same,Potency,[4],inactive
same,Potency,[7],inactive
same,Potency,[8],inactive
same,Potency,[11],33.5 µM (active)
same,Potency,[9],29.8 µM (active)
CN(C/C=C/C#CC(C)(C)C)Cc1cccc2ccccc12,Potency,[10],inactive
same,Potency,[1],21.3 µM (active)
same,Potency,[2],inactive
same,Potency,[3],inactive
same,Potency,[4],inactive
same,Potency,[6],7.56 µM (active)
same,Potency,[7],inactive
same,Potency,[11],inactive
same,Potency,[9],inactive
Clc1ccccc1C(c1ccccc1)(c1ccccc1)n1ccnc1,Potency,[12],inactive
same,Potency,[13],12.8 µM (active)
same,outcome,[14],inactive
same,Potency,[15],20.3 µM (active)
same,outcome,[16],inactive
Fc1ccc(C(c2ccc(F)cc2)N2CCN(C/C=C/c3ccccc3)CC2)cc1,Potency,[13],19.6 µM (active)
same,outcome,[14],inactive
same,outcome,[16],inactive
CCN(CC)CCNC(=O)c1c(C)[nH]c(/C=C2\C(=O)Nc3ccc(F)cc32)c1C,Potency,[17],8.74 µM (active)
Cc1cc(CCN2CCN(c3nsc4ccccc34)CC2)cc2c1NC(=O)CC2(C)C,Potency,[10],19.5 µM (active)
same,Potency,[1],54.9 µM (active)
same,Potency,[18],61.1 µM (active)
same,Potency,[3],9.69 µM (active)
same,Potency,[4],54.9 µM (active)
same,Potency,[8],30.6 µM (active)
Nc1cc(C(F)(F)F)ccc1S,Potency,[1],inactive
same,Potency,[3],26.6 µM (active)
same,Potency,[4],inactive
same,Potency,[7],inactive
same,Potency,[8],6.68 µM (active)
Clc1ccc2nsnc2c1NC1=NCCN1,Potency,[10],inactive
same,Potency,[1],inactive
same,Potency,[18],inactive
same,Potency,[4],inactive
same,Potency,[5],inactive
same,Potency,[19],inactive
same,Potency,[6],inactive
same,Potency,[7],inactive
same,Potency,[8],inactive
same,Potency,[11],inactive
same,Potency,[12],inactive
same,Potency,[13],inactive
same,outcome,[14],inactive
same,Potency,[15],inactive
same,Potency,[17],inactive
same,outcome,[16],inactive
Oc1ccc2cc(SSc3ccc4cc(O)ccc4c3)ccc2c1,Potency,[1],inactive
same,Potency,[18],48.6 µM (active)
same,Potency,[3],48.6 µM (active)
same,Potency,[4],inactive
same,Potency,[8],7.7 µM (active) and 12.2 µM (active)
same,Potency,[9],61.1 µM (active)
COc1cc(-c2nc(NC(=O)c3cc4cc(C)cc(C)c4n3CC(=O)O)sc2CCC2CCCCC2)c(OC)cc1Cl,Potency,[10],10 µM (active)
same,Potency,[1],10 µM (active)
same,Potency,[18],39.7 µM (active)
same,Potency,[3],19.9 µM (active)
same,Potency,[9],49.9 µM (active)
N#CSc1ccc(N)c([N+](=O)[O-])c1,Potency,[1],inactive
same,Potency,[3],48.9 µM (active)
same,Potency,[4],inactive
same,Potency,[8],17.3 µM (active)
same,Potency,[9],54.8 µM (active)
Cc1cc(C2CCCCC2)n(O)c(=O)c1,Potency,[1],5.35 µM (active)
same,Potency,[3],23.7 µM (active)
same,Potency,[4],inactive
same,Potency,[7],inactive
same,Potency,[8],inactive
same,Potency,[9],9.44 µM (active)
CC[C@@]1(O)C(=O)OCc2c1cc1n(c2=O)Cc2cc3c(CN(C)C)c(O)ccc3nc2-1,Potency,[1],inactive
same,Potency,[18],2.11 µM (active)
same,Potency,[4],inactive
same,Potency,[7],inactive
same,Potency,[8],3.76 µM (active)
same,Potency,[11],inactive
same,Potency,[13],0.75 µM (active)
same,outcome,[14],inactive
same,outcome,[16],inactive
O=C(Oc1cccc2cccnc12)c1ccccc1,Potency,[1],2.39 µM (active)
same,Potency,[18],inactive
same,Potency,[4],inactive
same,Potency,[6],8.49 µM (active)
same,Potency,[7],inactive
CCc1cc(Cc2cc(CC)c(N)c(CC)c2)cc(CC)c1N,Potency,[1],49 µM (active)
same,Potency,[3],48.6 µM (active)
same,Potency,[6],38.9 µM (active)
same,Potency,[7],inactive
same,Potency,[8],inactive
CC(=O)N1CCN(c2ccc(OC[C@H]3CO[C@](Cn4ccnc4)(c4ccc(Cl)cc4Cl)O3)cc2)CC1,Potency,[10],38.9 µM (active)
same,Potency,[1],61.6 µM (active)
same,Potency,[3],9.69 µM (active)
same,Potency,[6],17.4 µM (active)
same,Potency,[13],9.08 µM (active)
same,outcome,[14],inactive
same,Potency,[15],29.8 µM (active)
same,outcome,[16],inactive
CCC(C)Nc1ccc(NC(C)CC)cc1 (stereo unspecified),Potency,[10],8.88 µM (active)
same,Potency,[1],44.5 µM (active)
same,Potency,[18],31.2 µM (active)
same,Potency,[3],27.8 µM (active)
same,Potency,[7],39.3 µM (active)
same,Potency,[9],19.7 µM (active)
O=C1C=CC(=O)N1,Potency,[10],35.6 µM (active)
same,Potency,[1],inactive
same,Potency,[18],12.5 µM (active)
same,Potency,[3],5.59 µM (active)
same,Potency,[6],22.5 µM (active)
same,Potency,[7],31.4 µM (active)
same,Potency,[8],8.86 µM (active)
same,Potency,[9],49.8 µM (active)
COc1cccc2c1C(=O)c1c(O)c3c(c(O)c1C2=O)C[C@@](O)(C(=O)CO)C[C@@H]3O[C@H]1C[C@H](N)[C@H](O[C@@H]2CCCCO2)[C@H](C)O1,Potency,[10],inactive
same,Potency,[1],inactive
same,Potency,[18],5.31 µM (active)
same,Potency,[3],inactive
same,Potency,[7],inactive
same,Potency,[11],inactive
same,Potency,[9],9.44 µM (active)
CC1(C)CCC(C)(C)c2cc(C(=O)Nc3ccc(C(=O)O)cc3)ccc21,Potency,[1],inactive
same,Potency,[3],61.1 µM (active)
same,Potency,[4],inactive
same,Potency,[5],inactive
same,Potency,[19],4.36 µM (active)
same,Potency,[6],inactive
same,Potency,[7],inactive
same,Potency,[9],inactive
CNc1ccc(O)cc1,Potency,[1],48.9 µM (active)
same,Potency,[18],7.68 µM (active)
same,Potency,[4],24.5 µM (active)
same,Potency,[6],34.6 µM (active)
same,Potency,[7],27.3 µM (active)
same,Potency,[8],27.3 µM (active)
same,Potency,[9],43.2 µM (active)
CN(C)c1ccc(SC#N)cc1,Potency,[1],17.4 µM (active)
same,Potency,[18],inactive
same,Potency,[4],inactive
same,Potency,[6],inactive
same,Potency,[8],9.69 µM (active)
same,Potency,[11],inactive
same,Potency,[9],inactive
CCN1/C(=C/C=C/c2sc3ccccc3[n+]2CC)Sc2ccccc21,Potency,[10],inactive
same,Potency,[1],inactive
same,Potency,[18],11.6 µM (active)
same,Potency,[3],2.31 µM (active)
same,Potency,[7],14.6 µM (active)
same,Potency,[9],5.8 µM (active)
Cc1c(C)c2c(c(C)c1OC(=O)CCC(=O)O)CC[C@@](C)(CCC[C@H](C)CCC[C@H](C)CCCC(C)C)O2,Potency,[10],inactive
same,Potency,[1],inactive
same,Potency,[18],27.6 µM (active)
same,Potency,[3],27.6 µM (active)
same,Potency,[7],inactive
same,Potency,[8],inactive
same,Potency,[11],inactive
same,Potency,[9],inactive
